Bioassay records: PubChem BioAssay, National Center for Advancing Translational Sciences (NCATS)
In the library only some 7.9% were active in any assay of this set; here they are far more common.
Marburg entry inh – qHTS for inhibitors of binding or entry into cells for Marburg Virus; Marburg virus pseudotyped entry inhibition, cell reporter; Potency, µM (doses to about 37.8 µM), usual class: inhibitors; 1.8% of 300,000 active; calls by dose curve; tested in HEK293 cells
HCMV inh – qHTS Assay for inhibitors of the human cytomegalovirus (HCMV); 4.5% of 410,000 active; activity change, negative = inhibition, % at 57.5 µM; HFF cells, HCMV-luciferase reporter, 72 h; active compounds read low; in the data active = activity change below about -60%; inconclusive = no clear call, values can overlap the other calls; inactive = above about -39%
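Inhibition of viral replication was scored as loss of reporter luminescence in HFFs infected with HCMV-luciferase (MOI 1 PFU/cell) for 72 h; compounds tested at 2 doses, normalized to buffer and Salinomycin controls.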
Lassa entry inh – qHTS for Inhibitors of binding or entry into cells for Lassa Virus. Lassa virus pseudotype entry inhibition, cell reporter. Potency, µM (top dose mostly 37.9 µM), hits mostly inhibitors. 1.2% of 300,000 active; calls by dose curve; tested in HEK293 cells; also: nearly all actives have a fitted effect of over 50% in size
FMDV antiviral – High Throughput Screening for Foot and Mouth Disease Virus Antivirals; 1.2% of 410,000 active; Potency, µM (titrated, usually from 57.9 µM), actives largely listed as inhibitors; FMDV antiviral cell-based qHTS; calls by dose curve; tested in HEK293T cells; also: read-out not given here; nearly all actives have a fitted effect of over 45% in size
HCV inhibitor – qHTS Assay for Inhibitors of Hepatitis C Virus (HCV); Huh7.5.1 HCVcc-Cre infection, luciferase reporter, 44 h; 3.4% of 340,000 active; Potency, µM (highest dose often 41.8 µM), actives largely listed as inhibitors; active = well fitted inhibition curve with a large enough effect; inconclusive = small, poorly fitted or top-dose-only effect, or another doubt; inactive = no such curve, though single readings can be large or run the other way
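1,000 cells/well; 4 h culture; + compound; + HCVcc-Cre (~0.5 moi); 44 h; luciferase substrate, RT 15 min; read 15 sec.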
A number is an active result; - = inactive; ? = inconclusive; . = not tested or not shown; + = active, no number; ! = a repeat was not active; [ ] = another dose, or the depositor's remark.

SMILES	Marburg entry inh	HCMV inh	Lassa entry inh	FMDV antiviral	HCV inhibitor
C(=C\c1nnc2c3ccccc3ncn12)/c1ccccc1	?	?	?	-	?
CCOC(=O)c1ccc2c(c1)sc(=NC(=O)c1ccco1)n2CCOC	?	-68.1	-	-	-
CCCCC(CC)C(=O)NCc1ccc(F)cc1 (stereo unspecified)	-	?	-	-	-
O=[N+]([O-])c1cc(-c2ncccn2)c([N+](=O)[O-])s1	?	-	?	40µM	?
CCCCCCCCCCCCCCCC[n+]1ccc(/C=N/O)cc1	4.47µM	-97.1	6.51µM	?	?
CCCOc1ccc(C(=O)Nc2cccc(-c3nc4ccccc4[nH]3)c2)cc1	-	-87.8	-	?	.
COc1ccn(C2CCCCO2)c(=O)n1 (stereo unspecified)	-	-	-	-	-
CCOc1cc(OCC)cc(C(=O)Nc2cccc(-c3nc4ccccc4[nH]3)c2)c1	.	-98.3	?	?	.
c1ccc(Oc2cccc(OCCCCN3CCCC3)c2)cc1	21µM	?	-	-	10µM
CC1=CC(=Nc2c(C)n(C)n(-c3ccccc3)c2=O)C=C(C)C1=O	?	-75	?	?	-
O=c1cc(-c2ccccc2Cl)oc2c([N+](=O)[O-])c(O)cc(O)c12	-	-72	-	-	-[8.37 µM]
C#CCNC(=O)C1=C[C@@H](C)[C@H](CCCO)[C@@H](OCC)O1	.	-	.	-	-
COc1cc(/C=N/NC(=O)C(=O)/C=C2\NC3(CCCC3)Cc3ccccc32)ccc1O	?	-	-	?	?
CCc1ccc(OC(=O)Cc2ccc(OC)c(S(=O)(=O)N3CCOCC3)c2)cc1	.	-98	.	-	-
COc1ccc(N2CCN(c3nc(NCCc4ccc(OC)c(OC)c4)nc(OC)n3)CC2)cc1	?	-89.7	?	25.1µM	11.2µM
S=c1sc2c(Cl)ncnc2n1-c1ccccc1	23.1µM	-	23.1µM	?	3.98µM
COc1ccc(C(=O)NCC(=O)N2CCN(c3ccc(F)cc3)CC2)cc1	-	-64.0	-	-	-
CC(C)(C)c1ccc(C(=O)Nc2ccc(CC(=O)O)cc2)o1	?	-74.1	2.31µM	0.794µM	-
Cc1ccc(O)c(C2=NNC(O)(C(F)(F)F)C2)c1 (stereo unspecified)	-	-	?	-	11.2µM
CC(=O)c1cccc(NC(=O)c2ccc(CN3CCc4ccccc4C3)cc2)c1	.	-	.	?	11µM
CCOC(=O)C1=C(C)N(c2ccccc2)C(=O)/C1=C\c1cccs1	-	-	-	?	?
COc1ccc(CCN(C)C(=O)Cc2ccc(-c3ccccc3)cc2)cc1OC	?	-76	?	?	2.5µM
O=C1CN(C(=O)CSc2nc3ccccc3c(=O)n2CC2CCCO2)c2ccccc2N1 (stereo unspecified)	.	-	.	?	-
Cc1c(C(=O)NC(C)(C)CO)sc2ncnc(NCCN(C)C)c12	.	.	.	-	.
O=C(CNC(=O)c1ccc(Cl)cc1Cl)OCCOc1ccccc1F	-	-	-	-	-
SMILES	Marburg entry inh	HCMV inh	Lassa entry inh	FMDV antiviral	HCV inhibitor
CC(=O)Nc1nc2c(s1)CCc1ccccc1-2	.	-	.	-	?
CCC(C)NCCOCCOc1ccccc1-c1ccccc1 (stereo unspecified)	?	-	?	-	13µM
O=C(COc1ccc2cc(-c3ccccc3)c(=O)oc2c1)NCC1CCC(C(=O)O)CC1 (stereo unspecified)	.	-	.	-	-
COC(=O)c1ccc(NC(=O)c2ccc3nccnc3c2)cc1	-	-	-	-	?
Cc1ccc(/C(N)=N/OC(=O)CCCc2ccccc2)cc1	-	-	-	-	-
COC(=O)c1cc(=O)n(Cc2ccc3c(c2)OCO3)c(=Nc2ccc(F)cc2)s1	-	-	.	13µM	?
CCN(CC)c1cc(C)c2cc(NC(=O)/C=C/c3ccccc3OC(C)C)ccc2n1	?	?	-	-	.
c1cnc(N2CCN(c3ncc4c(n3)CCNC4)CC2)nc1	-	-	-	-	.
CC(=O)Nc1ccccc1-c1nc2ccc(C(=O)N3CCN(c4cc(C)ccc4C)CC3)cc2[nH]c1=O	.	-65	.	?	-
Nc1nc2n[nH]nc2c(=O)[nH]1	.	-95.8	.	-	?
COc1ccc(F)cc1S(=O)(=O)NCC(c1ccco1)N1CCc2ccccc2C1 (stereo unspecified)	?	-	-	-	-
CCOc1ccccc1NC(=O)c1ccc(CN2CCc3ccccc3C2)cc1	-	-	-	-	?
COc1cccc(-c2ccc3ncnc(NC4CC4)c3c2)c1	.	.	.	-	.
O=C(Nc1cccc(C(=O)Nc2cccc(Br)c2)c1)c1ccccc1	.	-	.	-	14µM
O=C1CN=C(c2ccccc2Cl)c2cc(Br)ccc2N1	?	-	?	-	-
CCOC(=O)C1CCCN(C(=O)c2cc3c(=O)n(C)c4ccccc4c3s2)C1 (stereo unspecified)	-	-	-	?	.
CC(=O)c1cn(CC(=O)NCCc2c[nH]c3ccccc23)c2ccccc12	.	-	.	?	10µM
COc1ccc(C)cc1NC(=O)c1sc2ncnc(N3CCN(c4ccccn4)CC3)c2c1C	-	-	.	-	1.4µM
COc1ccc2oc(=O)cc(CN(C)Cc3ccccc3)c2c1	?	?	-	-	7.9µM
O=C(OCC1OC2C(Oc3nc(=O)ccn32)C1O)c1ccccc1 (stereo unspecified)	-	-	-	-	-
CN(C)CCCC1(c2ccc(F)cc2)OCc2cc(C#N)ccc21 (stereo unspecified)	16µM!	-	?	-	?
Cc1cccc2nc(CSc3ccccc3N)cn12	-	-	?	-	-
CC(=O)NC(=S)Nc1ccc(NC(=S)NC(=O)/C=C/c2ccco2)cc1	-	-79.3	?	-	-
CC(C)(CNC(=O)c1ccc([N+](=O)[O-])c(Cl)c1)CNC(=O)c1ccc([N+](=O)[O-])c(Cl)c1	?	-97	?	?	?
C=CC(=O)N=c1sc2ccccc2n1-c1ccccc1	?	-	?	?	11µM
O=C(/C=C1\NC2(CCCC2)Cc2ccccc21)C(=O)N/N=C/c1ccccc1O	11.2µM	-71.0	14.6µM	-	?
CC(=O)Nc1ccc(S(=O)(=O)N2CCC(N3CCN(Cc4ccc(C)cc4)C(=O)C3=O)CC2)cc1	.	-	-	-	.
COc1ccc(CC(N)c2csc(NC(=O)C(c3ccccc3)c3ccccc3)n2)cc1 (stereo unspecified)	.	-64.8	.	-	.
CN(CCNC(=O)C1CC(=O)N(c2ccc(F)c(Cl)c2)C1)Cc1ccccc1 (stereo unspecified)	-	-67.3	-	.	-
